PubChem BioAssay
Calls of active or inactive are those of the source.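 Rule for the calls, unless noted: active = visual image review flags a hit and inhibition of aggregation exceeds 20%; inconclusive = visual hit but inhibition at or below 20%; inactive = no hit on visual image review.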

How the values were obtained:
[1] = inhibitors of TNFa-induced NFkB p65 translocation, primary screen, imaging, HUVEC, MLSMR starter and 10KST1 sets (AID 438;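 active = inhibition above 20% together with a positive visual image hit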;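 note: compound added about 3h40 before a 20 min TNFalpha stimulation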;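 for inhibition: signal is the nuclear over cytoplasmic p65 intensity ratio per well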); conditions: HUVEC TNFa-induced p65 nuclear translocation; cell count: measured here: nuclei count (cytotoxicity indicator), at 2.08 µM; inhibition: at 2 µM, stronger effect = higher value, 0% TNFa-plus-vehicle, 100% no-TNFa wells
[2] = inhibitors of mutant huntingtin aggregation, primary screen, imaging, exon1htt(103Q)mCFP cells, high-content imaging (AID 483); conditions: exon1htt(103Q)mCFP cell line, aggregate imaging, at 2 µM; inhibition of aggregation: stronger effect = higher value; nuclei count: measured here: cell count, toxicity;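 note: compound exposure lasted 3 days before fixation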;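 for nuclei count: percent of the per-plate median nuclei count of sample wells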
[3] = inhibitors of E-selectin induction by TNFa, primary screen, imaging, HUVEC, immunofluorescence, MLSMR starter and 10KST1 sets (AID 487;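 active = visually confirmed hit in the image check and inhibition above 20%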;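 for inhibition: signal is fraction of cell area covered by stained E-selectin grains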;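 for nuclei count: 100% = median nuclei count of all wells on the same plate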); conditions: HUVEC TNFalpha-induced E-selectin immunofluorescence imaging, at 2 µM; inhibition: stronger effect = higher value; nuclei count: measured here: cell number, toxicity
[4] = molecular target: Voltage-gated potassium channel subunit beta-2 (Rattus norvegicus) (UniProt P62483); assay: KvBeta enzyme negative modulators, primary screen, biochemical, NADPH fluorescence (AID 622;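 active = fluorescence slope higher than the sample average by over 3 SD, cut at about -0.22 in these data, passing the limit was not always enough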;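 note: slope of raw intensity against log time taken from 70 to 1610 s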); conditions: recombinant KvBeta, 4-cyanobenzaldehyde reduction, at 10 µM, stronger effect = higher value
[5] = molecular target: Voltage-gated potassium channel subunit beta-2 (Rattus norvegicus) (UniProt P62483); assay: KvBeta positive modulators, primary screen, biochemical, NADPH fluorescence (AID 623;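 active = NADPH fluorescence slope more negative than the mean of all samples by about 3 SD, 99.7% confidence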;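 note: fluorescence intensity change per second fitted from 20 to 320 s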); conditions: Recombinant KvBeta, NADPH fluorescence decrease slope, 10 min; at 10 µM; stronger effect = lower value
[6] = molecular target: Alpha-2C adrenergic receptor (Homo sapiens) (UniProt P18825); assay: modulators of alpha2C/GIRK thallium flux, primary screen, cell-based, HEK293 alpha2C/GIRK1/2 (AID 624;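 active = fluorescence slope after compound addition differing from the mean of all screened samples at 99.7% confidence, in either direction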;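 note: slope of fluorescence ratio to pre-addition baseline per second over 15 to 24 s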); conditions: thallium flux BTC fluorescence, at 10 µM, actives lie on both sides
[7] = inhibitors of Sendai virus-induced IRF3 signaling, primary screen, TLR/RLR signaling modifier project, cell-based, Sendai virus stimulus, luciferase, 10K MLSCN set (AID 602276;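 active = inhibition at or above 50% at 10 µM; inactive = inhibition below 50%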;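 note: firefly luciferase from ISG56 promoter only with Renilla not read in this screen; 0% = Sendai virus plus DMSO and 100% = medium plus DMSO without virus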); conditions: HEK293 RL24 IRF3 luciferase reporter, at 10 µM, stronger effect = higher value
[8] = inhibitors of poly I:C-induced TLR3 signaling, primary screen, cell-based, poly I:C stimulus, luciferase, 10K MLSCN set (AID 602277;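 active = inhibition of the reporter signal at or above 50%; inactive = inhibition below 50%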); conditions: HEK293-TLR3 RL24 IRF3 luciferase reporter, at 10 µM, stronger effect = higher value

Sequence of Alpha-2C adrenergic receptor (Homo sapiens) (P18825 whole entry, looked up): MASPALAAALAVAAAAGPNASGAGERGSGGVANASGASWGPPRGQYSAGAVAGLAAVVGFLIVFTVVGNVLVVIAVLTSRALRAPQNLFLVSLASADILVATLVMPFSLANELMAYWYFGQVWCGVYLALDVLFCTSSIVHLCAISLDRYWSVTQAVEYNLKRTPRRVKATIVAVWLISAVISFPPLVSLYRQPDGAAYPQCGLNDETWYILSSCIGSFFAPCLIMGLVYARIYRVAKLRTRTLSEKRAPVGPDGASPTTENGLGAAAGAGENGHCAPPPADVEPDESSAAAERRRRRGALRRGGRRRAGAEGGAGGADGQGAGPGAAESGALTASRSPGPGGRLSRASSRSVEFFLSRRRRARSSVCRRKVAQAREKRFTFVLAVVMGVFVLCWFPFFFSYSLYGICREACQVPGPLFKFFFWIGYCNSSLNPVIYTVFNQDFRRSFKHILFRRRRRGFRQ
Sequence of Voltage-gated potassium channel subunit beta-2 (Rattus norvegicus) (P62483 whole entry, looked up): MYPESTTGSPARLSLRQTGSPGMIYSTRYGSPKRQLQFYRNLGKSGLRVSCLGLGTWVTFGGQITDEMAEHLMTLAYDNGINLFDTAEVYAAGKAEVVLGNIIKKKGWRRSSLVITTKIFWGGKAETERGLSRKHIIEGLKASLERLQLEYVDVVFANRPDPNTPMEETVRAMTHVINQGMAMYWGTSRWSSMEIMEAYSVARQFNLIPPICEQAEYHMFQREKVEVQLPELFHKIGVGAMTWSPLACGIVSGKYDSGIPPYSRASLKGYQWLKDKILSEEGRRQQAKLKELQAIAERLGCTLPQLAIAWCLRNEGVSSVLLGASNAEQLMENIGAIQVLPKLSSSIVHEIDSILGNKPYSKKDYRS

Row | Compound | cell count [1] | inhibition [1] | inhibition of aggregation [2] | nuclei count [2] [%] | inhibition [3] | nuclei count [3] [%] | fluorescence slope [4] | NADPH fluorescence slope [5] | slope [6] | inhibition [7] | inhibition [8]
1 | COC(=O)c1cc(OC)c(OC)cc1NC(=O)c1ccc(Br)o1 | 296 | -7.2% (inactive) | -7.5% (inactive) | 95.4 | -91.3% (inactive) | 103 | -0.312 (inactive) | -4.6e-05 (inactive) | 0.00764 (inactive) | 2.63% (inactive) | -5.12% (inactive)
2 | COc1ccc(S(=O)(=O)C(C#N)c2nc3ccccc3nc2N2CCCC(C)C2)cc1 (stereo not drawn) | 714 | -5% (inactive) | -12.7% (inactive) | 92.2 | 16% (inactive) | 113 | -0.417 (inactive) | 7.1e-06 (inactive) | 0.00445 (inactive) | 13% (inactive) | 0.928% (inactive)
3 | COc1cc(-c2noc(-c3ccccc3C(=O)NCc3ccco3)n2)cc(OC)c1OC | 654 | -5.4% (inactive) | -4% (inactive) | 112 | -111% (inactive) | 156 | -0.59 (inactive) | -4.7e-05 (inactive) | 0.00612 (inactive) | 14.7% (inactive) | 31.9% (inactive)
4 | COc1ccc(OC)c(S(=O)(=O)NCCC2=CCCCC2)c1 | 677 | -3.6% (inactive) | -18.8% (inactive) | 91.5 | 16.5% (inactive) | 95 | -0.486 (inactive) | -4.4e-05 (inactive) | 0.00446 (inactive) | -1.71% (inactive) | 24.3% (inactive)
5 | COc1ccccc1OCC(=O)N1CCN(c2ccccc2OC)CC1 | 471 | 3% (inactive) | 5.3% (inactive) | 108 | 35.1% (inactive) | 107 | -0.6 (inactive) | -1.5e-05 (inactive) | 0.00684 (inactive) | -19.3% (inactive) | -1.87% (inactive)
6 | O=C(Cn1nnc(-c2ccccc2)n1)Nc1ccccc1N1CCOCC1 | 584 | 3% (inactive) | 5.4% (inactive) | 63.9 | -16% (inactive) | 107 | -0.602 (inactive) | 2.3e-05 (inactive) | 0.0042 (inactive) | 14.7% (inactive) | 14.8% (inactive)
7 | CCC(C)NC(=O)CC1Oc2ccc(C)cc2NC1=O (stereo not drawn) | 585 | -2% (inactive) | 9.7% (inactive) | 100 | -116% (inactive) | 126 | -0.56 (inactive) | -1.5e-05 (inactive) | 0.00629 (inactive) | 2.24% (inactive) | 22.9% (inactive)
8 | Cc1csc2nc(CNC(=O)c3ccco3)cn12 | 518 | -8.8% (inactive) | -5.9% (inactive) | 90.4 | -27.7% (inactive) | 71 | -0.511 (inactive) | -5.4e-05 (inactive) | 0.00553 (inactive) | -23.7% (inactive) | -70.6% (inactive)
9 | Cc1cc(C)n2nc(SCc3cc(=O)n4ccccc4n3)nc2n1 | 536 | -16.3% (inactive) | 13% (inactive) | 66.3 | -75.8% (inactive) | 112 | -0.29 (inactive) | -4.7e-06 (inactive) | 0.00424 (inactive) | 5.17% (inactive) | 14.4% (inactive)
10 | CCN(c1ccc2c(c1)OCO2)S(=O)(=O)c1cc(Br)cc2c1N(C(=O)C1CC1)CC2 | 341 | -14.4% (inactive) | 1.3% (inactive) | 99.8 | -9% (inactive) | 147 | -0.525 (inactive) | -0.000116 (inactive) | 0.00411 (inactive) | 11.9% (inactive) | 21.6% (inactive)
11 | CCCCSCCCNC(=O)CS(=O)Cc1nc(-c2cccc(C)c2)oc1C (stereo not drawn) | 527 | -9.6% (inactive) | -1.1% (inactive) | 107 | -27.5% (inactive) | 113 | -0.308 (inactive) | 1.3e-05 (inactive) | -0.000762 (active) | 10.8% (inactive) | 10.7% (inactive)
12 | Nc1nc(-c2ccc(Cl)cc2)nn1C(=O)c1cccnc1 | 293 | 4.2% (inactive) | -4.2% (inactive) | 96.8 | 40.8% (inactive) | 105 | -0.397 (inactive) | 6.7e-06 (inactive) | 0.00507 (inactive) | -0.966% (inactive) | -2.82% (inactive)
13 | Cc1nc2sc(C(c3cccc(F)c3)N3CCOCC3)c(O)n2n1 (stereo not drawn) | 244 | -9% (inactive) | -29% (inactive) | 112 | -18.1% (inactive) | 119 | -0.502 (inactive) | -9.8e-05 (inactive) | 0.00576 (inactive) | -7.54% (inactive) | 99.3% (active)
14 | Cc1cc(C(=O)COC(=O)C2COc3ccccc3O2)c(C)n1CC1CCCO1 (stereo not drawn) | 460 | 0.5% (inactive) | 19.3% (inactive) | 81.4 | -126% (inactive) | 119 | -0.373 (inactive) | -4.2e-05 (inactive) | 0.00612 (inactive) | 6.89% (inactive) | 22.4% (inactive)
15 | CN(C)c1ccc(NC(=O)c2cc3c(=O)n4ccccc4nc3n2C)cc1 | 216 | -10.7% (inactive) | 4.4% (inactive) | 89 | 52.4% (inactive) | 68.8 | -0.572 (inactive) | -3.5e-05 (inactive) | 0.00472 (inactive) | 1.6% (inactive) | -86.3% (inactive)
16 | Cc1cccc(CCNC(=O)CCc2nc(-c3ccccc3F)no2)c1 | 357 | 2.8% (inactive) | -1.1% (inactive) | 101 | -2.7% (inactive) | 114 | -0.415 (inactive) | -2.4e-05 (inactive) | 0.00305 (inactive) | -0.595% (inactive) | 2.35% (inactive)
17 | O=C(CS(=O)CC(=O)Nc1cccc2c1CCCC2)Nc1ccc(F)cc1 (stereo not drawn) | 210 | 2.1% (inactive) | -8.6% (inactive) | 84.1 | 26.9% (inactive) | 80.2 | -0.621 (inactive) | 1e-05 (inactive) | 0.00343 (inactive) | 12.7% (inactive) | 18.9% (inactive)
18 | O=C(CSc1nccn1Cc1ccccc1)Nc1nccs1 | 388 | -0.7% (inactive) | 10.4% (inactive) | 83.7 | -16.7% (inactive) | 118 | -0.512 (inactive) | -2.7e-05 (inactive) | 0.00698 (inactive) | -30.1% (inactive) | -82.1% (inactive)
19 | CC(C)(C)n1ncc2c(=O)n(CC(=O)NCc3ccc(F)cc3)cnc21 | 403 | 9.3% (inactive) | 14.9% (inactive) | 95.8 | 18.8% (inactive) | 91.1 | -0.367 (inactive) | -5.3e-05 (inactive) | 0.00547 (inactive) | -15.8% (inactive) | -46.6% (inactive)
20 | CCOc1cc2[nH]c(=O)n(CCCCC(=O)NCc3ccco3)c(=O)c2cc1OCC | 394 | -17.9% (inactive) | -0.5% (inactive) | 117 | -41.6% (inactive) | 110 | -0.508 (inactive) | -6e-05 (inactive) | 0.00662 (inactive) | 9.08% (inactive) | 35.9% (inactive)
21 | Cc1ccc2nc(NC(=O)C3CCCN(S(=O)(=O)c4cnc[nH]4)C3)sc2c1 (stereo not drawn) | 567 | 6.9% (inactive) | -11.1% (inactive) | 106 | -42.7% (inactive) | 113 | -0.553 (inactive) | -6.7e-06 (inactive) | 0.00608 (inactive) | -43.1% (inactive) | -79.3% (inactive)
22 | CCCCNC(=O)OCCNC(=O)NC | 314 | 2.9% (inactive) | -7.8% (inactive) | 100 | -62.2% (inactive) | 107 | -0.317 (inactive) | -2.2e-05 (inactive) | 0.00519 (inactive) | 7.22% (inactive) | 2.44% (inactive)
23 | COc1ccc(-c2nc3c(c(=O)n(C)c(=O)n3C)n2CC2CC(c3ccccc3)=NO2)cc1OC (stereo not drawn) | 233 | -3.2% (inactive) | 5.3% (inactive) | 87.9 | -3.5% (inactive) | 86.7 | -0.587 (inactive) | -2.7e-05 (inactive) | 0.00673 (inactive) | 29.6% (inactive) | 30.8% (inactive)
24 | Cc1cc(C)cc(-n2nnc(C(=O)NCc3ccc4c(c3)OCO4)c2N)c1 | 571 | 7.5% (inactive) | -33.1% (inactive) | 108 | -17.7% (inactive) | 108 | -0.572 (inactive) | 2.9e-05 (inactive) | 0.00545 (inactive) | 7.67% (inactive) | 22.1% (inactive)
25 | COc1ccc(-c2ccc(-c3noc(-c4ccccc4OC)n3)c(OC)n2)cc1 | 294 | 16.9% (inactive) | -30.2% (inactive) | 86.6 | -1.9% (inactive) | 111 | -0.0455 (inactive) | -3.2e-06 (inactive) | 0.00463 (inactive) | -0.193% (inactive) | -36.2% (inactive)
26 | Cc1cc2ccccc2c(=O)n1CC(=O)Nc1ccc2c(c1)OCO2 | 455 | 0% (inactive) | -12.3% (inactive) | 108 | -85.2% (inactive) | 109 | -0.48 (inactive) | -2.6e-05 (inactive) | 0.00487 (inactive) | 2.31% (inactive) | 23.9% (inactive)
27 | O=C(COC(=O)c1cncc(Br)c1)NCCC1=CCCCC1 | 555 | -7.6% (inactive) | 6% (inactive) | 107 | -26.8% (inactive) | 116 | -0.338 (inactive) | -3.9e-05 (inactive) | 0.00679 (inactive) | 1.87% (inactive) | 25.9% (inactive)
28 | O=C(CS(=O)(=O)c1cn(Cc2ccc(Cl)cc2)c2ccccc12)N1CCCC1 | 654 | -3.9% (inactive) | -11.8% (inactive) | 116 | 13.5% (inactive) | 111 | -0.538 (inactive) | -3.5e-05 (inactive) | 0.00627 (inactive) | 15.4% (inactive) | 34% (inactive)
